Bioassay records from PubChem BioAssay.
D1 potentiator – potentiators of human D1 dopamine receptor; P21728; HEK293 TREx D1 cells, calcium flux, dopamine EC20 potentiation; potentiation, % at 10 µM; 360,000 tested, 0.036% active; AID 504651; in the data active = potentiation above about 30%; also: 0% is about no effect
TRHR agonist – agonists of human TRH receptor. P34981. TRHR cells, calcium flux fluo-8, FDSS agonist mode. activation, % at 2 µM. 360,000 tested, 0.18% active. AID 493084; also: 0% is about no effect
Target sequence (P34981 whole entry, looked up): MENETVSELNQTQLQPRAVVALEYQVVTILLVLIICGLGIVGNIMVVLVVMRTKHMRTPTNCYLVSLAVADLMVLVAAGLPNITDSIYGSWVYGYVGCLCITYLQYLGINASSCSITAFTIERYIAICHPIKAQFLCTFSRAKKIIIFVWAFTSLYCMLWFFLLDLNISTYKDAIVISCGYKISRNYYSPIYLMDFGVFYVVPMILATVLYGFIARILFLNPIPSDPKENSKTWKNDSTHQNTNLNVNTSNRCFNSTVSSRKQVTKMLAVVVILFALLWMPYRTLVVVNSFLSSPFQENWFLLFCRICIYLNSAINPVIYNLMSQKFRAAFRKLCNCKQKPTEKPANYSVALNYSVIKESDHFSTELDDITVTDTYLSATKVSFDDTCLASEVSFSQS
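Read-out: compound-evoked intracellular calcium rise in TRHR cells, fluo-8 dye, kinetic FDSS fluorescence at 1 s/cycle following a 10-cycle baseline. Cells cultured overnight before dye loading (30 min–1.5 h, RT).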
D1 ag – human D1 receptor agonism; P21728; activation, % at 2 µM; 360,000 tested, 1% active; HEK293 T-REx D1 cells, calcium flux, agonist mode; also: 0% is about no effect
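Agonism was scored from calcium flux recorded over 180 s (1 read/s) after pintool compound addition, following a 10-cycle baseline. Cells were inducible force-coupled HEK293 TREx D1, plated overnight at 30 C and loaded with no-wash calcium dye.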
D1 antag – human D1 dopamine receptor antagonism; activity change, negative = inhibition, % at 10 µM; HEK293 TREx D1 cells, calcium flux, dopamine EC80; stronger effect = lower value; 360,000 tested, 3.2% active; AID 504652; in the data active = activity change below about -30%; also: % is scaled to controls: 0 for no effect and ±100 for the full control effect
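Inducible Hek293 Trex D1 cells (tetracycline, overnight, 30 C). Calcium dye 30–90 min RT. Antagonist mode: EC80 dopamine added after 180 s compound read.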
TRHR enhancer – allosterically enhances the human TRH receptor; TRHR cells, fluo-8 calcium fluorescence, EC20 TRH enhancement; P34981; enhancement, % at 2 µM; 360,000 tested, 0.66% active; in the data active = enhancement above about 30%; also: 0% is about no effect
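Enhancer read-out: after compound pinning and an initial kinetic agonist-mode read, an EC20 of TRH (10 nM final) was injected and fluo-8 calcium signal (Ex 480/Em 530) followed at 1 s/cycle for 100 cycles in TRHR-expressing cells.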
Numbers without * were called inactive; . = not tested or not shown. Compounds with a hit are over-represented: about 4.7% of the library has one in this group of screens. Rule as the data show it, unless noted: active = activation above about 30%; inactive = the rest.

SMILES	D1 potentiator	TRHR agonist	D1 ag	D1 antag	TRHR enhancer
COC(=O)c1c(C)[nH]c(C(=O)C(C)OC(=O)C2CC2)c1C (stereo not given)	-3	0	2	14	2
O=C(CNCc1ccccc1Cl)Nc1ccc2c(c1)OCCO2	4	-1	9	-5	-1
Cc1cccc(CN2C(=O)/C(=C\c3ccc(C(=O)NCCCN4CCN(C)CC4)cc3)Oc3ccccc32)c1	-7	0	8	-8	1
COCCN1C=C2C(=O)C(C)(OC(=O)c3cccs3)C(=O)C=C2C=C1CCCC(=O)OC (stereo not given)	-6	0	6	-36*	-6
O=C(NCc1ccc2c(c1)OCO2)C1CCC(CNS(=O)(=O)c2cccc3nsnc23)CC1 (stereo not given)	.	0	1	-52*	3
N/C(=N/O)C(c1ccccc1)c1ccccc1	1	1	4	-44*	1
CN(CC(=O)Nc1cc(Cl)cc(Cl)c1)Cc1cccs1	-6	-1	18	6	-1
Cc1cc(NC(=O)C2CCN(C(=O)c3ccco3)CC2)ccc1Br	-5	-1	9	-37*	-3
Cc1csc(NC(=O)c2cc3c(s2)CCCC3)n1	-12	-1	11	-44*	2
Cc1ccc(S(=O)(=O)N2CCC(C(N)=O)CC2)cc1[N+](=O)[O-]	-1	0	-3	-39*	-3
S=C(NCc1ccncc1)Nc1ccccc1	-5	0	-1	.	6
Cc1ccccc1C(=O)NCCc1sc(-c2ccc(Cl)cc2)nc1C	-3	0	2	-38*	2
COc1ccc(C(=O)NC2CC3CCCC(C2)N3Cc2ccccc2)cc1OC (stereo not given)	-2	-1	2	-33*	5
Cc1ccccc1OCC(=O)Nc1ccc(OCc2cc(=O)n3ccccc3n2)cc1	-2	0	0	-10	0
Cc1cccc(NC(=O)CSc2nc3c([nH]c4ccccc43)c(=O)n2C)c1C	1	0	2	-51*	-5
Nc1nnc(SCC(=O)OCC(=O)Nc2ccccc2F)s1	-1	0	6	-56*	3
Cc1cccc(C(=O)OC(C)CN2C(C)CCCC2C)c1 (stereo not given)	1	-2	4	0	-3
CCOc1ccc(N/C(=C(/C(Cl)=C(Cl)Cl)[N+](=O)[O-])n2cncn2)cc1	0	2	2	13	5
Cc1ccc(/C=N/Nc2cc(C)nc(NCc3ccccc3)n2)cc1	-6	0	2	-10	-10
CCOC(=O)C1CCCN(c2nc3ccccc3nc2C(C#N)C(=O)NCc2ccccc2)C1 (stereo not given)	-9	5	33*	-3	1
O=C1S/C(=C\c2ccc(N3CCOCC3)o2)C(=O)N1c1ccccc1	7	63*	159*	26	9
COc1ccc(-c2nnn(CCC(=O)O)n2)cc1	-2	1	1	.	-6
COc1ccccc1CCNC(=O)C(=O)NCC1OCCCN1S(=O)(=O)c1cc(C)ccc1C (stereo not given)	-7	0	6	1	-1
CCCN(Cc1cccs1)C(=O)Nc1ccc(Br)cc1F	-1	-1	-1	-24	5
O=C(COc1ccc2oc(-c3ccccc3)cc(=O)c2c1)NCc1ccco1	-1	-1	2	1	1
SMILES	D1 potentiator	TRHR agonist	D1 ag	D1 antag	TRHR enhancer
CCC1CCCCN1C(=O)c1nn(-c2ccc(C)cc2)c(=O)c2c1c1ccccc1n2C (stereo not given)	4	0	0	-8	-5
Cc1nc2cccnc2n1C1CCN(S(=O)(=O)N(C)C)CC1	0	0	2	-37*	-4
CN1CCN(C(=O)c2cccc(COc3cc(Cl)ccc3Cl)c2)CC1	-14	0	2	-43*	-3
CN(Cc1ccccc1)C(=S)NC(=O)c1ccc(-c2ccccc2)cc1	-8	-1	4	-1	4
CC(=O)c1ccc(-n2ccnc2)cc1	-1	1	4	-19	-3
CC1=CC(=O)C=C(C)C1=NOc1ccccc1[N+](=O)[O-]	-2	0	0	-66*	1
O=C(O)c1ccccc1C(=O)Nc1ccc(Nc2ccc([N+](=O)[O-])cc2[N+](=O)[O-])cc1	3	0	0	-12	35*
